# Measured values as given in PubChem BioAssay (Tox21).
# “And” between values parts separate entries of the source, which are not always exact repeats. Equal entries are not always repeated. Inconclusive results are not listed. Where a call stands in place of a potency, no number is given. More than one record can exist for a structure, and the calls need not agree. The source made the active and inactive calls. Calls follow the shape of the dose curve; as a rule, active = well fitted inhibition curve with a large enough effect in the repeat runs; inconclusive = weak or mixed curves; inactive = no such curve, though single readings can be large or run the other way.
# Biological target: Estrogen receptor (Homo sapiens) (UniProt P03372)
# Sequence (P03372 whole entry, looked up): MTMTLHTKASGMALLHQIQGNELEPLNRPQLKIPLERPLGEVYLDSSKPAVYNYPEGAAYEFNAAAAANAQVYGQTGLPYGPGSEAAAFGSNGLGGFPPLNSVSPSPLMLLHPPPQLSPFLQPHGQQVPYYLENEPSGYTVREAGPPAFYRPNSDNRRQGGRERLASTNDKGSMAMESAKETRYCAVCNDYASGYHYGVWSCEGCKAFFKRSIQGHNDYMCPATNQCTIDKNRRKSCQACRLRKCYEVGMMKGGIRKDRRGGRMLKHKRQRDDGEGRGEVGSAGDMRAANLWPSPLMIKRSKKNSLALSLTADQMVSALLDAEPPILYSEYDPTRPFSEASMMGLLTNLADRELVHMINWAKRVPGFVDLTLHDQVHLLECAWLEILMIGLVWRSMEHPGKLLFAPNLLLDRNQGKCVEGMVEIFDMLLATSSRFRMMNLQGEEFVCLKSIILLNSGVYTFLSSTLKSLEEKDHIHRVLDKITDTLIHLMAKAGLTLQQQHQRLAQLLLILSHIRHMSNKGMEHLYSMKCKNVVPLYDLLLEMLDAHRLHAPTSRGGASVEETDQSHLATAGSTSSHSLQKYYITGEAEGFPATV
# Assay: qHTS assay to identify small molecule antagonists of the estrogen receptor alpha (ER-alpha) signaling pathway using the BG1 cell line in the presence of 0.1 nM 17-beta-estradiol (AID 1259244); also: nearly all actives have a fitted effect of over 50% in size
# Settings: VM7Luc4E2 (BG1) ERE-luciferase, antagonist mode, 0.1 nM E2, 22 h; series mostly up to 92.4 µM
# From the text: National Center for Advancing Translational Sciences [NCATS]
# NIH Chemical Genomics Center [NCGC]
# U.S. Environmental Protection Agency [EPA]
# National Institutes of Environmental Health Sciences [NIEHS]
# National Toxicology Program [NTP]
# U.S. Food and Drug Administration [FDA]
# Estrogen receptor (ER), a member of the nuclear hormone receptor plays an important role in development, metabolic homeostasis and reproduction. Two subtypes of ER, ER-alpha and ER-beta, have similar expression patterns with some uniqueness in both types. Endocrine disrupting chemicals (EDCs) and their interactions with steroid hormone receptors like ER causes disruption of normal endocrine function. Therefore, it is important to understand the effect of environmental chemicals in ER signaling pathway. For identifying ER antagonists, VM7Luc4E2 cell line was used to screen against Tox21 compound libraries.
# VM7Luc4E2 cell line (provided by Denison MS, University of California) endogenously express full-length ER-alpha and is stably transfected with a plasmid containing four estrogen responsive elements (ERE) upstream of a luciferase reporter gene. The current screening for identification of ER-alpha inhibitors against Tox21 compound libraries used lower concentration (0.1 nM) of 17beta-Estradiol as a stimulator.
# Tox21 Assay Protocol Summary:
# VM7Luc4E2 cells were cultured in phenol red free assay medium containing 10% charcoal stripped FBS for 5 days prior to the assay. The cells were dispensed at 4,000 cells/well in 4 uL of assay medium into white wall/solid-bottom 1536-well plates (Corning Life Sciences, Corning, NY) using a Multidrop Combi (ThermoFisher Scientific, Waltham, MA) dispenser. After the assay plates were incubated at 37C and 5% CO2 for 24 hr, 23 nL of compounds dissolved in DMSO, positive controls or DMSO only was transferred to the assay plates by a Pintool station (Kalypsys, San Diego, CA). The transfer of compounds was followed by the addition of 1 uL of 0.1 nM (final concentration) agonist (17beta-Estradiol)/assay medium using a Flying Reagent Dispenser (FRD, Aurora Discovery, San Diego, CA). The plates were incubated at 37C and 5% CO2 for 22 hr. For luciferase reporter gene assay, 4 uL of ONE-Glo reagent (Promega Corporation, Madison, WI) was added to each well using the FRD and after 30 min incubation at room temperature luminescence intensity was measured using ViewLux plate reader (PerkinElmer, Shelton, CT).
# Potency is read from the fitted curve at half-maximal effect.
row,Structure (SMILES),Potency
1,Oc1c(Cl)cc(Cl)c(Cl)c1Cl,47.5 µM (active) and 61.1 µM (active)
2,ClC1=C(Cl)C(Cl)(Cl)C(Cl)=C1Cl,inactive
3,CC(=O)Nc1ccc(C(=O)O)cc1,inactive
4,O=C(c1ccc(O)cc1)c1ccc(O)cc1O,inactive
5,COC(=O)c1ccc(C(=O)OC)cc1,6.19 µM (active) and inactive
6,CN(C)c1ccc(C(=N)c2ccc(N(C)C)cc2)cc1,17 µM (active) and 23.4 µM (active)
7,O=C1O[C@H](CO)[C@@H](O)[C@H](O)[C@H]1O,inactive
8,Oc1ccc2ccccc2c1N=Nc1ccccc1,inactive
9,CC1(C)O[C@@H]2C[C@H]3[C@@H]4C[C@H](F)C5=CC(=O)CC[C@]5(C)[C@H]4[C@@H](O)C[C@]3(C)[C@]2(C(=O)CO)O1,inactive
10,Cc1cc(O)c2c(c1)C(=O)c1cc(O)cc(O)c1C2=O,inactive
11,CC1(C)CC(N=C=O)CC(C)(CN=C=O)C1 (stereo not given),inactive
12,CC(C)(C)C(=O)C1C(=O)c2ccccc2C1=O,61.1 µM (active)
13,O=Nc1ccc(O)cc1,inactive
14,O=[N+]([O-])C(CO)(CO)CO,inactive
15,Cc1cc(=O)[nH]c(C(C)C)n1,inactive
16,CC[Si](OC(C)=O)(OC(C)=O)OC(C)=O,inactive
17,C=C(C)C(=O)OCCCCCC,inactive
18,CN(CCOc1ccc(CC2SC(=O)NC2=O)cc1)c1ccccn1 (stereo not given),inactive
19,NC(=O)/N=N/C(N)=O,inactive
20,CCCCC(CC)C(=O)OCCOCCOCCOC(=O)C(CC)CCCC (stereo not given),inactive

row,Structure (SMILES),Potency
1,COCC(C)O (stereo not given),inactive
2,O=S(=O)(O)c1cc(S(=O)(=O)O)c2c(N=Nc3ccccc3)c(O)ccc2c1,inactive
3,O=C1CCCCC1,inactive
4,O=S(=O)(Oc1ccc(Cl)cc1Cl)c1ccccc1,inactive
5,Cn1c([N+](=O)[O-])cnc1COC(N)=O,inactive
6,NS(=O)(=O)c1cc2c(cc1Cl)NC=NS2(=O)=O,inactive
7,OC[C@@H](O)[C@@H](O)[C@H](O)[C@@H](O)CO,inactive
8,CCCCCC/C=C/CCCCCCCC(=O)O,inactive
9,COC(=O)c1ccccc1O,inactive
10,COCC(=O)O,inactive
11,CCCCC/C=C\C/C=C\CCCCCCCC(=O)OC,inactive
12,C=C1C2CCC(C2)C1(C)C (stereo not given),inactive
13,CC(C)Cc1ccccc1,inactive
14,CS(=O)(=O)c1ccc([C@@H](O)[C@@H](CO)NC(=O)C(Cl)Cl)cc1,inactive
15,CCCCCCOC(C)=O,inactive
16,Cc1ccc(C)c(C)c1,inactive
17,C=C(C)C(=O)OCCCCCCCCCCCC,inactive
18,OC1CCCC1,inactive
19,CCOC(=O)[C@H](CCc1ccccc1)N[C@@H](C)C(=O)N1Cc2ccccc2C[C@H]1C(=O)O,inactive
20,O=c1c(-c2ccc(O)cc2)coc2cc(O)ccc12,inactive
